# According to PubChem BioAssay:
# A number with no mark means an inactive call. For some of these results: Results with a measured potency or affinity are listed apart. Active and inactive are the calls of the source. Unless noted, how the calls were made is not given here.
# Legend:
# [1] = antimalarial activity against Dd2 strain (AID 2302;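 active means growth inhibition above 50% at the single 2 µM test dose, taken to imply half-maximal potency below 2 µM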;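 further: 0% = DMSO untreated growth and 100% = chloroquine plus artemisinin killed control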); details: P. falciparum Dd2 in RBCs, LDH growth readout, 72 h; at 2 µM; active compounds read high
# [2] = human hepatoma cell viability loss – ATP luminescence, cytotoxicity control for P. falciparum antimalarial project, primary screen (AID 2303;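 active means inhibition above 50%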;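 further: 0% = DMSO wells and 100% = digitonin-killed cells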); details: HepG2 viability, 24-48 h, at 10 µM, active compounds read high
# [3] = target: L-lactate dehydrogenase (Plasmodium falciparum (isolate CDC / Honduras)) (UniProt Q27743); assay: PfLDH activity inhibition – cell lysate, 3D7 strain, counter-screen for P. falciparum growth inhibition project (AID 2304);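 further: 0% = vehicle and 100% = reference inhibitor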; details: P. falciparum 3D7 crude extract, LDH APAD/NBT absorbance; at 2 µM; active compounds read high
# [4] = inhibition of 3D7 malaria parasite growth – strain 3D7 (AID 2306);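 further: 0% = DMSO wells and 100% = chloroquine plus artemisinin control wells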; details: P. falciparum 3D7 erythrocytic growth, LDH absorbance, 72 h; at 2 µM; active compounds read high
# [5] = target: Calcium-dependent protein kinase 1 (Plasmodium falciparum (isolate 3D7)) (UniProt P62344); assay: PfCDPK1 kinase inhibitors, biochemical, TCAMS library (AID 1159585; cut-off not given, nearly all actives have IC50 up to about 0.98 µM;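 further: inhibitors leave more ATP so luminescence rises with inhibition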); details: recombinant PfCDPK1, Kinase-Glo ATP depletion luminescence
# [6] = target: Plasmodium falciparum protein kinase 6 (PK6, PF3D7_1337100) (UniProt Q8IDW1); assay: PfPK6 kinase inhibitors, biochemical, TCAMS library (AID 1159586); details: recombinant PfPK6, Kinase-Glo ATP depletion luminescence
# [7] = target: Protein kinase 7 (PK7), Plasmodium falciparum 3D7 (PF3D7_0213400) (UniProt Q7YTF7); assay: inhibition of Plasmodium PK7 catalytic activity – biochemical, TCAMS antimalarial set, Kinase-Glo luminescence (AID 1159587); details: recombinant PfPK7, Kinase-Glo ATP depletion luminescence
# [8] = target: Calcium-dependent protein kinase 4 (Plasmodium falciparum (isolate 3D7)) (UniProt Q8IBS5); assay: PfCDPK4 kinase inhibitors, biochemical, TCAMS library (AID 1159588; cut-off not given, nearly all actives have IC50 up to about 0.91 µM); details: recombinant PfCDPK4, Kinase-Glo ATP depletion luminescence
# Sequence of Calcium-dependent protein kinase 4 (Plasmodium falciparum (isolate 3D7)) (Q8IBS5 whole entry, looked up): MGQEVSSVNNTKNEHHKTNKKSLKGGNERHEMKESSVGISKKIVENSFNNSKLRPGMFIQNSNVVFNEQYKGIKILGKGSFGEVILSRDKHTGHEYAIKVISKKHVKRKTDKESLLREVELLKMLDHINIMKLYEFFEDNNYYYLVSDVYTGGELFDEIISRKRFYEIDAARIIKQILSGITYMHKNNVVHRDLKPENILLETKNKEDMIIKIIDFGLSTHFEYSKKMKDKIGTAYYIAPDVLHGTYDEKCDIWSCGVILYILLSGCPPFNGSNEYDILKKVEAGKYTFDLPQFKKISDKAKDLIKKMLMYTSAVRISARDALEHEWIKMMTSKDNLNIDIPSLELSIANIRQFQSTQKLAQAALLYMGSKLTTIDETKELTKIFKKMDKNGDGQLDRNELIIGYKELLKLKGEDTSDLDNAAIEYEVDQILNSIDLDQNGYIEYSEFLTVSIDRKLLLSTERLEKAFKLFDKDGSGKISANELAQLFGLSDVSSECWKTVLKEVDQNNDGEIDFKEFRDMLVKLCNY
# Sequence of Plasmodium falciparum protein kinase 6 (PK6, PF3D7_1337100) (Q8IDW1 1-305): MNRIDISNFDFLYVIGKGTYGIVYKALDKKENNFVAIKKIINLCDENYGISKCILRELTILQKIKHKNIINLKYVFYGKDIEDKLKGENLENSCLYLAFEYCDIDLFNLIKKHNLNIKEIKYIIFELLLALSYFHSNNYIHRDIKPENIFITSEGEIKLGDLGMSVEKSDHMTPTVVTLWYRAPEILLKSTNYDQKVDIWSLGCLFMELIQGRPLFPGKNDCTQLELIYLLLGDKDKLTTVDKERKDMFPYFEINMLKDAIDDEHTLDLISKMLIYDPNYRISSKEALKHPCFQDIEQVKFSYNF
# Sequence of L-lactate dehydrogenase (Plasmodium falciparum (isolate CDC / Honduras)) (Q27743 whole entry, looked up): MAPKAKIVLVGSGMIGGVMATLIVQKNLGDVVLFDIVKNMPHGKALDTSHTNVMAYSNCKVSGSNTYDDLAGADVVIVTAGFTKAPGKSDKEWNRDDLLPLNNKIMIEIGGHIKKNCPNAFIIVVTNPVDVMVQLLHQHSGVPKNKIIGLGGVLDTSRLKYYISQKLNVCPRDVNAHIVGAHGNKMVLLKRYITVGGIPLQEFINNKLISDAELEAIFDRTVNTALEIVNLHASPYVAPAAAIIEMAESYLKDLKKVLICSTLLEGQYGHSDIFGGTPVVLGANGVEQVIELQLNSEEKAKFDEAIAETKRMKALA
# Sequence of Calcium-dependent protein kinase 1 (Plasmodium falciparum (isolate 3D7)) (P62344 whole entry, looked up): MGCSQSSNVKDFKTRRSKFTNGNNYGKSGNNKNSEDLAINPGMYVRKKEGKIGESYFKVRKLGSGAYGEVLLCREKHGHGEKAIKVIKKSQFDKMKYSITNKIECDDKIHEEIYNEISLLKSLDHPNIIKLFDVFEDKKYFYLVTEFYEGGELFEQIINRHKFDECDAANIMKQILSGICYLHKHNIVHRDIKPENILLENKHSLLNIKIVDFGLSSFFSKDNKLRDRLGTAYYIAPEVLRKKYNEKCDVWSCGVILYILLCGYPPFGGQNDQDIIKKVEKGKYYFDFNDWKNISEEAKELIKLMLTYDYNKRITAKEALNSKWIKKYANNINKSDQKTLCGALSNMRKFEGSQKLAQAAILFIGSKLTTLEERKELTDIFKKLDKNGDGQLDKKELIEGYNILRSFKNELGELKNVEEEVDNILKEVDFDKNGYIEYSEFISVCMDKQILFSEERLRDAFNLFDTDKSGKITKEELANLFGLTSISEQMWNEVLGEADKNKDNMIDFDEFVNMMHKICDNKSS
# Sequence of Protein kinase 7 (PK7), Plasmodium falciparum 3D7 (PF3D7_0213400) (Q7YTF7 1-343): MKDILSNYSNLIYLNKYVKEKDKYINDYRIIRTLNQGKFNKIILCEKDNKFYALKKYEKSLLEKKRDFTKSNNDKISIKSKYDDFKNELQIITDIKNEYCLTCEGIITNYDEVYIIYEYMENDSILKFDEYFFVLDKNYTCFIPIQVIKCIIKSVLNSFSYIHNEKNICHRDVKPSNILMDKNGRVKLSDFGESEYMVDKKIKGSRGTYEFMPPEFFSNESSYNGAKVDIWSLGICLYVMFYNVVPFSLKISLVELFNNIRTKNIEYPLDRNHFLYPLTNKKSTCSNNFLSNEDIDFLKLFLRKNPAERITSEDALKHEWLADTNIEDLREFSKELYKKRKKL
Structure (SMILES),growth inhibition [1],inhibition [2],inhibition [3],growth inhibition [4],outcome [5],outcome [6],outcome [7],outcome [8]
O=C(Nc1cccc(OC2CCN(Cc3ccc(F)cc3)CC2)c1)c1ccc(C(F)(F)F)cc1,6%,28%,3%,94% (active),inactive,inactive,inactive,inactive
C=C[C@H]1CN(CCCCCCC)CC[C@H]1CC(=O)Nc1cnnc2ccc(OC)cc12,100% (active),12%,3%,101% (active),inactive,inactive,inactive,inactive
O=C(NCCCCN1CCC(c2ccc3ccccc3c2O)CC1)c1ccc(NC(=O)c2ccc(Cl)cc2)cc1,89% (active),34%,3%,101% (active),inactive,inactive,inactive,inactive
FC(F)(F)c1ccc2nc(-c3cccc(-c4ccc(CNCC5CCCO5)cc4)c3)[nH]c2c1 (stereo not given),99% (active),29%,-7%,99% (active),inactive,inactive,inactive,inactive
O=C(NCCc1ccccc1)N(Cc1ccccc1-c1cccc(CNCCc2ccccc2)c1)C1CCN(Cc2ccccc2)CC1,88% (active),100% (active),4%,100% (active),inactive,inactive,inactive,inactive
Cc1cccc2[nH]c(-c3ccc(-c4cccc(NC(=O)Nc5ccsc5)c4)cc3)nc12,24%,24%,8%,101% (active),inactive,inactive,inactive,inactive
NC1CCN(c2cnn(Cc3cccc(NC(=O)Nc4ccc(-c5ccccc5)cc4)c3)c(=O)c2Cl)CC1,11%,5%,-3%,89% (active),inactive,inactive,inactive,inactive
COc1ccc(CN2CCC2=O)c(OC)c1,96% (active),0%,-6%,98% (active),inactive,inactive,inactive,inactive
CC(C)(C)C1CCC(CC2=C(C(=O)O)c3ccccc3C2=O)CC1 (stereo not given),56% (active),-4%,-1%,91% (active),inactive,inactive,inactive,inactive
Cc1nc2c(s1)c(=O)cc(CCc1cccc(F)c1F)n2CC(=O)N(Cc1ccc(-c2ccc(C(F)(F)F)cc2)cc1)C1CCN(C(C)C)CC1,82% (active),98% (active),0%,100% (active),inactive,inactive,inactive,inactive
O=C(/C=C/c1ccc(Cl)c(Cl)c1)N1CCCC(CCCN2CCC(c3c[nH]c4ccccc34)CC2)C1 (stereo not given),15%,30%,-1%,89% (active),inactive,inactive,inactive,inactive
O=c1[nH]c2ccc(Nc3nccc(NCCc4ccccc4)n3)cc2[nH]1,6%,-1%,3%,101% (active),inactive,inactive,inactive,inactive
Cc1ccc(S(=O)(=O)N2CCN(C(=O)c3cc(-c4cccs4)[nH]n3)CC2)c(C)c1,81% (active),-1%,-1%,85% (active),inactive,inactive,inactive,inactive
Cc1cccc2[nH]c(-c3cccc(-c4ccc(NC(=O)c5ccoc5)cc4)c3)nc12,56% (active),65% (active),-5%,99% (active),inactive,inactive,inactive,inactive
O=C(c1cccs1)N1CCN(c2ccc([N+](=O)[O-])c(NC3CC3)c2)CC1,95% (active),-5%,2%,100% (active),inactive,inactive,inactive,inactive
Oc1ccc(Nc2nc(N3CCCC3)c3ccccc3n2)cc1,100% (active),10%,-6%,102% (active),inactive,inactive,inactive,inactive
CN1CCN(CCCN(C(=O)Nc2cc(C(F)(F)F)cc(C(F)(F)F)c2)c2ccccc2Cc2ccccc2)CC1,92% (active),35%,0%,89% (active),inactive,inactive,inactive,inactive
COC(=O)COc1cc(C(=O)NCCCCN2CCC(c3ccc4c(c3OC)CCCC4)CC2)ccc1-c1ccc(Cl)cc1,21%,32%,2%,97% (active),inactive,inactive,inactive,inactive
Cc1cccc2[nH]c(-c3cccc(-c4ccc(CNCCCN5CCCC5=O)cc4)c3)nc12,38%,5%,2%,101% (active),inactive,inactive,inactive,inactive
CC[C@H](C)CNC(=O)c1ccnc(-c2ccc(CN3CCC(N4CCCC4)CC3)cc2)c1,84% (active),13%,-2%,99% (active),inactive,inactive,inactive,inactive
